{"source": "PubChem BioAssay AID1662", "about": "(Broad Institute, 2009)", "note": "Screen size: about 300,000 compounds; about 4,000 (1.3%) were called active.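 How the source made its calls: active means mean replicate score, as percent of positive control median, at least 50; inconclusive means mean below 50 but one replicate at or above 50; inactive means mean and every replicate below 50.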 Shown is part of a subset that was picked to be rich in actives.", "data": [{"assay": "S. pyogenes SKKanGAS growth inhibitors in kanamycin, primary screen, streptokinase expression inhibitor project, SKKanGAS strain, BacTiter-Glo luminescence (AID 1662);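 further: strain carries kanamycin resistance gene driven by streptokinase promoter and grows in 40 µg/ml kanamycin; loss of luminescence reflects streptokinase promoter inhibition or plain growth inhibition; 0% = median of DMSO wells and 100% = positive control at its reference dose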", "details": "6 h, at 7.5 µM, active compounds read high", "values": [{"molecule": "C[C@H]1[C@H]2c3nc4ccccc4n3C[C@H]1ON2C1CCCCC1", "inhibition": "-3.38% (inactive)"}, {"molecule": "Cc1ccccc1NCC(=O)N/N=C\\c1ccc([N+](=O)[O-])s1", "inhibition": "7.47% (inactive)"}, {"molecule": "CSCc1nnc(NC(=O)c2ccc(S(=O)(=O)N3CCCCC3C)cc2)o1", "note": "(stereo not drawn)", "inhibition": "39.4% (inactive)"}, {"molecule": "CSc1c(SCc2ccccc2)cnn(Cc2ccccc2)c1=O", "inhibition": "66.2% (active)"}, {"molecule": "O=C(O)CCN(Cc1ccccc1)S(=O)(=O)c1c(Cl)cccc1Cl", "inhibition": "8.43% (inactive)"}, {"molecule": "Cc1cccc(NC(=S)Nc2ccc3cn[nH]c3c2)c1", "inhibition": "2.46% (inactive)"}, {"molecule": "Cn1c(=O)oc2cc(S(=O)(=O)NCCC(=O)NCc3ccccc3Cl)ccc21", "inhibition": "2.05% (inactive)"}, {"molecule": "O=C(Nc1ccc2oc(-c3ccccc3F)nc2c1)c1ccco1", "inhibition": "-5.59% (inactive)"}, {"molecule": "O=C(COC(=O)CNS(=O)(=O)c1ccc(F)c(F)c1F)NC1CCCC1", "inhibition": "2.52% (inactive)"}, {"molecule": "CC(=O)Nc1nc(N(C)C)nc(N(C)C)n1", "inhibition": "2.59% (inactive)"}, {"molecule": "Cc1cc(C(=O)OCC(=O)NCc2ccco2)c(C)n1-c1ccccc1", "inhibition": "2.24% (inactive)"}, {"molecule": "CC(C)(C)c1ccc(C(=O)NCCn2c(N)c(C#N)c3nc4ccccc4nc32)cc1", "inhibition": "8.82% (inactive)"}, {"molecule": "Cc1nn(-c2ccccc2)c2sc(C(=O)N(Cc3ccco3)C(C)C(=O)NC(C)(C)C)cc12", "note": "(stereo not drawn)", "inhibition": "6.98% (inactive)"}, {"molecule": "COc1ccc(N2CCC(CNC(=S)Nc3c(C)cccc3C)C2)cc1", "note": "(stereo not drawn)", "inhibition": "-4.36% (inactive)"}, {"molecule": "N#Cc1c(-c2ccccc2)nc(SCc2ccc([N+](=O)[O-])cc2)[nH]c1=O", "inhibition": "15.1% (inactive)"}, {"molecule": "CC1CN(S(=O)(=O)c2cccc(C(F)(F)F)c2)CN1C(=O)N1CCOCC1", "note": "(stereo not drawn)", "inhibition": "0.316% (inactive)"}, {"molecule": "CN(c1ccccc1)S(=O)(=O)c1ccc(Cl)c(C(=O)NCCc2c[nH]c3ccccc23)c1", "inhibition": "4.79% (inactive)"}, {"molecule": "Cc1[nH]n(-c2cccc(Cl)c2)c(=O)c1/C=N/n1c(C)nc2ccccc2c1=O", "inhibition": "79.2% (active)"}, {"molecule": "Cc1c(Cl)c([N+](=O)[O-])nn1CCCC(=O)Nc1cc(Cl)ccc1Cl", "inhibition": "-2.88% (inactive)"}, {"molecule": "O=C1NC(=Nc2ccc(Cl)cc2)SC1Cc1cccc(Cl)c1Cl", "note": "(stereo not drawn)", "inhibition": "61.1% (active)"}, {"molecule": "CSCCNC(=O)c1ccc2nc(Cc3ccccc3F)oc2c1", "inhibition": "2.77% (inactive)"}, {"molecule": "O=C(C1CCCO1)N(c1ccc(F)cc1)C1C=CS(=O)(=O)C1", "note": "(stereo not drawn)", "inhibition": "-0.303% (inactive)"}, {"molecule": "CC(=O)NC(=S)NNC(=O)c1ccc(Br)cc1", "inhibition": "79% (active)"}, {"molecule": "Cc1cc([N+](=O)[O-])ccc1NC(=O)c1ccc(NC(=O)C(C)C)cc1", "inhibition": "10.6% (inactive)"}, {"molecule": "Oc1cccc(/C=N/Nc2ccc(Cl)nn2)c1O", "inhibition": "-9.25% (inactive)"}, {"molecule": "Cn1cccc1C(C#N)c1ccccc1C#N", "note": "(stereo not drawn)", "inhibition": "0.367% (inactive)"}, {"molecule": "CCCCCCc1ccc(O)cc1O", "inhibition": "9.42% (inactive)"}, {"molecule": "O=C(NC(=S)Nc1cccc2c(O)cccc12)c1cccc(Br)c1", "inhibition": "63.3% (active)"}, {"molecule": "COc1cc2c3c(c1)/C(=C1/SC(=S)NC1=O)C(=O)N3C(C)(C)C=C2C", "inhibition": "61.3% (active)"}, {"molecule": "COc1ccc(NC(=O)CCCC(=O)c2ccccc2)cc1", "inhibition": "1.96% (inactive)"}, {"molecule": "Cc1[nH]n(-c2ccccc2)c(=O)c1/C=N/NC(=O)c1ccoc1C", "inhibition": "-29.8% (inactive)"}, {"molecule": "COc1ccc(C(=O)O)cc1S(=O)(=O)NCc1cccnc1", "inhibition": "0.329% (inactive)"}, {"molecule": "COc1cc(-c2cc(C(=O)OCC(=O)Nc3ccc4c(c3)OCO4)c3ccccc3n2)cc(OC)c1OC", "inhibition": "13.9% (inactive)"}, {"molecule": "CCCCSc1nc2c(c(=O)n1CC)SC(C)C2", "note": "(stereo not drawn)", "inhibition": "-4.67% (inactive)"}, {"molecule": "CN(C(=O)Nc1ccc(Cl)cc1)n1cnc2ccccc2c1=O", "inhibition": "3.63% (inactive)"}, {"molecule": "Cc1c(CC(=O)NCCCCCC(=O)O)c(=O)oc2cc3occ(-c4ccccc4)c3cc12", "inhibition": "18.7% (inactive)"}, {"molecule": "COc1ccc(CCNC2=CC(=O)CC(C)(C)C2)cc1", "inhibition": "-6.22% (inactive)"}, {"molecule": "CSCCC(NS(=O)(=O)c1ccccc1F)C(=O)N1CC=C(c2ccccc2)CC1", "note": "(stereo not drawn)", "inhibition": "-1.43% (inactive)"}, {"molecule": "Cc1noc(NS(=O)(=O)c2ccc(NC(=O)c3oc4ccc(F)cc4c3C)cc2)c1C", "inhibition": "25.3% (inactive)"}, {"molecule": "O=C(Nc1ccccc1)c1nnsc1S(=O)(=O)c1ccc(Cl)cc1", "inhibition": "85.8% (active)"}, {"molecule": "Cc1nnc(SCC2=C(C(=O)O)N3C(=O)C(NC(=O)Cn4nc(C)c(Cl)c4C)C3SC2)s1", "note": "(stereo not drawn)", "inhibition": "88.3% (active)"}, {"molecule": "O=S(=O)(NC1CCCCC1N1CCCCC1)c1ccc(Cl)cc1", "note": "(stereo not drawn)", "inhibition": "1.78% (inactive)"}, {"molecule": "CCN(CC)S(=O)(=O)c1ccc(N2CCOCC2)c(NC(=O)C2CSC3(C)CCC(=O)N23)c1", "note": "(stereo not drawn)", "inhibition": "52.3% (active)"}, {"molecule": "Cc1nn2c(NCCN(C)C)c3c(nc2c1-c1ccccc1)CCC3", "inhibition": "6.41% (inactive)"}, {"molecule": "O=C(c1cccc(F)c1)N1CCN(c2ccc([N+](=O)[O-])c3cccnc23)CC1", "inhibition": "-4.2% (inactive)"}, {"molecule": "CCOC(=O)c1nnn(CC(=O)Nc2cccc(F)c2)c1C(=O)OCC", "inhibition": "-0.0535% (inactive)"}, {"molecule": "COc1cc(NS(=O)(=O)c2ccc(NC(=S)NC(=O)c3ccc(Br)cc3)cc2)ncn1", "inhibition": "16.4% (inactive)"}, {"molecule": "Cc1cc(C)c(NC(=O)c2oc3ccccc3c2COc2ccccc2)c(C)c1", "inhibition": "58.7% (active)"}, {"molecule": "CC1=NNC(=O)C1CCC(=O)N/N=C\\c1cccc(Cl)c1", "note": "(stereo not drawn)", "inhibition": "4.3% (inactive)"}, {"molecule": "CNC(=S)NNC(=O)c1ccc(N(C)C)cc1", "inhibition": "-13.5% (inactive)"}, {"molecule": "CC(=O)O[C@H]1CC[C@@]2(C)[C@@H](CC[C@@H]3[C@@H]2CC[C@]2(C)[C@@H](C(C)(C)O)C[C@@H]32)C1", "inhibition": "29% (inactive)"}, {"molecule": "CCOC(=O)c1ccc(Nc2cc3ccccc3c(=O)[nH]2)cc1", "inhibition": "3.57% (inactive)"}, {"molecule": "CCOCCCNC(=O)c1ccc(CS(=O)(=O)c2cccc(C(F)(F)F)c2)o1", "inhibition": "-1.72% (inactive)"}, {"molecule": "O=C(O)c1cccc(N=NN2CCCCCC2)c1", "inhibition": "5.53% (inactive)"}, {"molecule": "CC(C)Cn1c(N)c(C(=O)NCc2cccs2)c2nc3ccccc3nc21", "inhibition": "88.2% (active)"}, {"molecule": "O=C(Nc1ccc(S(=O)(=O)Nc2ncccn2)cc1)C12CC3CC(CC(C3)C1)C2", "inhibition": "7.21% (inactive)"}, {"molecule": "CCCCCC(O)(CCN1CCCCC1)c1ccccc1", "note": "(stereo not drawn)", "inhibition": "-0.734% (inactive)"}, {"molecule": "Cc1ccc(S(=O)(=O)NCCc2nnc3ccc(SCc4cccnc4)nn23)cc1", "inhibition": "4.92% (inactive)"}, {"molecule": "Cn1cccc1C(=O)N1CCc2ccccc2C1", "inhibition": "10.2% (inactive)"}, {"molecule": "CCc1ccc(NC(=O)CN2C(=O)COc3ccc(S(=O)(=O)N4CCCC4)cc32)cc1", "inhibition": "2.1% (inactive)"}, {"molecule": "COC(=O)N/N=C/c1ccc(/C=N/NC(=O)OC)cc1", "inhibition": "-10.9% (inactive)"}, {"molecule": "O=c1[nH]oc(O)c1-c1ncc(C(F)(F)F)cc1Cl", "inhibition": "-8.5% (inactive)"}, {"molecule": "Cc1cc(-c2ccc(C)c(S(=O)(=O)NC(C)Cc3ccco3)c2)on1", "note": "(stereo not drawn)", "inhibition": "2.44% (inactive)"}, {"molecule": "CC(C)(C)Nc1nc(-c2ccccn2)nc2ccccc12", "inhibition": "87.4% (active)"}, {"molecule": "C=C(C)COc1ccc(-c2n[nH]c(C)c2-c2ccccc2)c(O)c1", "inhibition": "62.3% (active)"}, {"molecule": "CC1CCCN(S(=O)(=O)c2ccc(C(=O)Nc3nnc(-c4ccncc4)o3)cc2)C1", "note": "(stereo not drawn)", "inhibition": "20.4% (inactive)"}, {"molecule": "CC(=O)Nc1ccc(NC(=O)CSc2ncnc3c2cnn3Cc2ccccc2)cc1", "inhibition": "3.94% (inactive)"}, {"molecule": "CCOC(=O)/C(C#N)=C/c1cn(CCC(=O)O)nc1-c1ccc(Br)cc1", "inhibition": "-0.784% (inactive)"}, {"molecule": "O=C(Nc1ccccc1Cl)NC1(C(=O)N2CCOCC2)CCCCC1", "inhibition": "-13% (inactive)"}, {"molecule": "COc1ccc(C(CNC(=O)c2cc3c(s2)CCCC3)N2CCOCC2)cc1", "note": "(stereo not drawn)", "inhibition": "-4.29% (inactive)"}, {"molecule": "CC(C)CCNC(=O)CCNS(=O)(=O)c1ccc(Cl)cc1", "inhibition": "-4.22% (inactive)"}, {"molecule": "O=C(O)CCn1cc(/C=C/C(=O)c2ccc(Cl)cc2)c(-c2cccc(Br)c2)n1", "inhibition": "63.3% (active)"}, {"molecule": "COc1cccc(N(C(=O)c2snc(C(N)=O)c2N)C(C(=O)NCC2CCCO2)c2c[nH]c3ccccc23)c1", "note": "(stereo not drawn)", "inhibition": "3.94% (inactive)"}, {"molecule": "CCCCCN(C(=O)CCC(=O)OCCOc1ccc(OC)cc1)c1c(N)n(CCCC)c(=O)[nH]c1=O", "inhibition": "-3.52% (inactive)"}, {"molecule": "COc1cc(OC)c(/C=N/NC(=O)c2ccc([N+](=O)[O-])cc2)cc1Br", "inhibition": "-10.8% (inactive)"}, {"molecule": "C=C(C)COc1ccc(-c2n[nH]c(C)c2-c2ccccc2OC)c(O)c1", "inhibition": "10.6% (inactive)"}, {"molecule": "O=C(/C=C/c1ccco1)Nc1cccc(-c2nc3ccccc3[nH]2)c1", "inhibition": "16.2% (inactive)"}, {"molecule": "CCc1nc(NCCO)c(C#N)c2c1CCCC2", "inhibition": "-3.02% (inactive)"}, {"molecule": "O=C(O)C(c1ccccc1)N1C(=O)/C(=C\\c2ccc(-c3cccc(Cl)c3)o2)SC1=S", "note": "(stereo not drawn)", "inhibition": "94% (active)"}, {"molecule": "O=C(COC(=O)c1ccccc1)Nc1ccccc1Sc1ccccc1", "inhibition": "58.2% (active)"}, {"molecule": "O=C(NNC1=C(C(=O)C(F)(F)F)CCC1)c1ccncc1", "inhibition": "18.5% (inactive)"}, {"molecule": "Oc1ccc(/C=N/N(Cc2ccccc2)c2ccccc2)cc1", "inhibition": "77.6% (active)"}, {"molecule": "Cc1ccc(C)c(N2CCN(C(=O)CCCCn3c(=O)[nH]c4ccccc4c3=O)CC2)c1", "inhibition": "10.5% (inactive)"}, {"molecule": "Cc1ccc2nc(Nc3ccccc3)cc(C)c2c1", "inhibition": "0.508% (inactive)"}, {"molecule": "CCOC(=O)c1ccc(-c2ccc(C(=O)Nc3cccnc3)o2)cc1", "inhibition": "3.97% (inactive)"}, {"molecule": "Cc1ccc(S(=O)(=O)N2CCOCC2)cc1C(=O)Nc1ccccc1N1CCCC1", "inhibition": "-4.42% (inactive)"}, {"molecule": "CS(=O)(=O)N1CCN(CC(=O)NC2CCCC2)CC1", "inhibition": "-2.39% (inactive)"}, {"molecule": "CCC(=O)N1CCN(c2ccccc2NC(=O)COc2cccc(C)c2C)CC1", "inhibition": "5.73% (inactive)"}, {"molecule": "O=C1/C(=C\\c2ccccc2Cl)SC(=S)N1CCC(=O)N1CCCc2ccccc21", "inhibition": "-4.28% (inactive)"}, {"molecule": "Cc1ccc(-n2[nH]c(C)c(/C=N/NC(=O)c3cccc([N+](=O)[O-])c3)c2=O)cc1C", "inhibition": "91.5% (active)"}, {"molecule": "CC(c1cccnc1)N(CCN(C)C)C(=O)Nc1ccc(Cl)c(Cl)c1", "note": "(stereo not drawn)", "inhibition": "-0.312% (inactive)"}, {"molecule": "CC1=C2C(=O)OC(c3ccoc3)C2(C)CCC1", "note": "(stereo not drawn)", "inhibition": "-13.7% (inactive)"}, {"molecule": "Cc1nnc(SCC(=O)Nn2cnnc2)s1", "inhibition": "4.69% (inactive)"}]}]}
